Our source for the Potency values is PubChem BioAssay (NCATS).

“And” between values parts separate entries of the source, which are not always exact repeats. Equal values may be shown once. Inconclusive results are not listed. A call without a number means that no potency is given here. The source made the active and inactive calls. Calls follow the shape of the dose curve; as a rule, active = well fitted inhibition curve with a large enough effect; inconclusive = small, poorly fitted or top-dose-only effect; inactive = flat fitted curve, though single readings scatter.
Potency is read from the fitted curve at half-maximal effect.

Sequence of Ubiquitin carboxyl-terminal hydrolase 1 (Homo sapiens) (O94782 whole entry, looked up): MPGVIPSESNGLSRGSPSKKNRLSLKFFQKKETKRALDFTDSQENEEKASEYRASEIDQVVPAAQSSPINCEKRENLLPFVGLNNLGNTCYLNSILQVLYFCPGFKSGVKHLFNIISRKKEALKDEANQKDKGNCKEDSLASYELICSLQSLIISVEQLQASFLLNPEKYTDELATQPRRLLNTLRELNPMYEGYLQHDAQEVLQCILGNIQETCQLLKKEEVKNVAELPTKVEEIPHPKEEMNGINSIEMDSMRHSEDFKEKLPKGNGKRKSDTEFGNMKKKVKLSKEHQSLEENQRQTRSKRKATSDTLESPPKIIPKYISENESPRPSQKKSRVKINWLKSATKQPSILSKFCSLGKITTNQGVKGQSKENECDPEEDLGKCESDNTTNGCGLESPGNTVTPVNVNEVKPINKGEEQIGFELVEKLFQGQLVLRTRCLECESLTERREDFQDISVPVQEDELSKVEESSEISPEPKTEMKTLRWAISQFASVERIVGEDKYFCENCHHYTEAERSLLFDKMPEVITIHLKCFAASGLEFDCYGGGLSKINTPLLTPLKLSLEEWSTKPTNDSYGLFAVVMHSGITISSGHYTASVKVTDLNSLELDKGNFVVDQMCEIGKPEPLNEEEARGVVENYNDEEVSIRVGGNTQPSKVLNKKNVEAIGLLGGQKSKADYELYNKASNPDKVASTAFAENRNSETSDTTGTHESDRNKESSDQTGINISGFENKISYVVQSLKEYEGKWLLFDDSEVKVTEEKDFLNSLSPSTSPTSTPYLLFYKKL

In one assay the target is Ubiquitin carboxyl-terminal hydrolase 1 (Homo sapiens) (UniProt O94782). Briefly: Inhibitors of USP1/UAF1: Pilot qHTS (AID 504865). Also: nearly all actives have a fitted effect of over 35% in size. The conditions noted are these: purified USP1/UAF1, Ub-rhodamine cleavage fluorescence; series mostly up to 114 µM. In outline:
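Kinetic fluorescence assay: 1nM USP1/UAF1, 15 min compound preincubation, then 150nM Ub-Rho; 480/540 nm.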
For orientation: Quantitative high-throughput screening tests each substance at several concentrations.
In the case of `O=C(Nc1ccc(C(=O)Nc2ccc(C(=O)Nc3ccc(S(=O)(=O)O)c4cc(S(=O)(=O)O)cc(S(=O)(=O)O)c34)cc2)cc1)Nc1ccc(C(=O)Nc2ccc(C(=O)Nc3ccc(S(=O)(=O)O)c4cc(S(=O)(=O)O)cc(S(=O)(=O)O)c34)cc2)cc1`, the Potency is 39.8 µM (active).
Take `O=C(O)c1nc2cc(Cl)c(Cl)cc2[nH]c1=O`: the Potency result is “inactive”.
The same measure, in the same setting: next, `O=C(Nc1cc(C(=O)Nc2ccc(S(=O)(=O)O)cc2S(=O)(=O)O)cc(C(=O)Nc2ccc(S(=O)(=O)O)cc2S(=O)(=O)O)c1)Nc1cc(C(=O)Nc2ccc(S(=O)(=O)O)cc2S(=O)(=O)O)cc(C(=O)Nc2ccc(S(=O)(=O)O)cc2S(=O)(=O)O)c1`: 1 µM (active); `O=c1c(O)cc(C2Oc3cc(O)cc(O)c3CC2O)cc2c(C3Oc4cc(O)cc(O)c4CC3O)cc(O)c(O)c12` (centres undefined): 35.5 µM (active).

System in a further assay: not listed separately
Briefly: Confirmatory screen GU Rhodamine qHTS for Zika virus inhibitors qHTS (AID 1347157). Also: nearly all actives have a fitted effect of over 70% in size. The following applies: purified enzyme assay, Rhodamine110 substrate fluorescence, 15 min; series mostly up to 114 µM. An outline of the steps: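 Percent inhibition came from the 15-min rise in Rhodamine110 fluorescence (1.5 microM substrate, ~15% conversion), normalized to no-inhibitor and no-enzyme wells and Hill-fitted. Unlinked protease, 25 nM, pH 8.0 Tris buffer; compounds up to 114 microM, 15-min preincubation.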
Consider `CCOC(=O)c1c(-c2ccccc2)csc1NC(=O)c1cc(-c2ccc(Cl)cc2)on1`, for which the Potency entry is “inactive”.
Take `CCCCOC(=O)c1ccc(NC(=O)c2ccc3c(c2)CCN3S(=O)(=O)c2ccccc2)cc1`: the Potency result was “inactive”.
Still for that read-out and setting: the same measure for `CCOC(=O)c1ccc(N2C(=O)c3n[nH]c(-c4cccs4)c3C2c2ccc(Cl)cc2Cl)cc1` (centres undefined): 31.6 µM (active).
Still for that read-out and setting: next, `Nc1c(N=Nc2ccc([N+](=O)[O-])cc2)c(S(=O)(=O)O)cc2cc(S(=O)(=O)O)c(/C=C/c3ccccc3)c(O)c12`: 3.16 µM (active).
As to `O=C(OCc1cc(=O)n2nc(C3CC3)sc2n1)c1ccc(NC(=O)c2ccccc2Cl)cc1`, the Potency was 50.1 µM (active).
Still for that read-out and setting: next, `Cc1c(C2(c3cc(C(C)C)c(O)c(Br)c3C)OS(=O)(=O)c3ccccc32)cc(C(C)C)c(O)c1Br`: 5.01 µM (active); `O=C(Nc1ccc(C(=O)Nc2ccc(C(=O)Nc3ccc(S(=O)(=O)O)c4cc(S(=O)(=O)O)cc(S(=O)(=O)O)c34)cc2)cc1)Nc1ccc(C(=O)Nc2ccc(C(=O)Nc3ccc(S(=O)(=O)O)c4cc(S(=O)(=O)O)cc(S(=O)(=O)O)c34)cc2)cc1`: 2 µM (active).
Consider `CCS(=O)(=O)c1cccc(C(=O)Nc2ccc(-c3nc4ccccc4s3)c(O)c2)c1`, for which the Potency is 25.1 µM (active).
The same measure, in the same setting: the same measure for `CCOC(=O)c1ccccc1NC(=O)CSc1ccc(-c2sc(-c3ccccc3)nc2C)nn1`: “inactive”.
The same measure, in the same setting: next, `O=C(O)c1c(Br)c(Br)c(Br)c(Br)c1C1c2ccc(O)cc2Oc2cc(O)ccc21`: 12.6 µM (active); `CCOC(=O)c1ccc(NC(=O)c2nc(SCc3ccccc3F)ncc2Cl)cc1`: “inactive”.
For `O=C(O)c1nc2cc(Cl)c(Cl)cc2[nH]c1=O`, the Potency entry was “inactive”.
For the compound `Cc1ccc(OCC(=O)Nc2ccccc2C(=O)OCc2cc(=O)n3nc(C4CC4)sc3n2)cc1`, the Potency entry is “inactive”.
Same read-out and setting: next, `N#C/C(=C\c1ccc(-c2cc(Cl)ccc2Cl)o1)C(=O)Nc1ccccc1C(=O)O`: 3.16 µM (active); `CCOC(=O)c1ccc(CN(Cc2ccccc2C)S(=O)(=O)c2ccc(F)c(C(=O)Nc3cccc(OC)c3)c2)cc1`: “inactive”.
Still for that read-out and setting: next, `O=C(O)c1ccccc1-c1c2cc(I)c(=O)c(I)c-2oc2c(I)c(O)c(I)cc12`: 14.1 µM (active).
Consider `O=C(Nc1cccc(C(=O)OCc2cc(=O)n3c4c(sc3n2)CCCC4)c1)c1cccc(Cl)c1`, for which the Potency result is “inactive”.
For the compound `CC(C)c1ccc(Nc2sc(C(=O)c3ccccc3)c(N)c2S(=O)(=O)c2ccccc2)cc1`, the Potency entry is “inactive”.
Still for that read-out and setting: the same measure for `CCOC(=O)c1ccc(CN(Cc2ccc(F)cc2)S(=O)(=O)c2ccc(F)c(C(=O)Nc3ccccc3C(F)(F)F)c2)cc1`: “inactive”.
Still for that read-out and setting: next, `O=C(Nc1cc(C(=O)Nc2ccc(S(=O)(=O)O)cc2S(=O)(=O)O)cc(C(=O)Nc2ccc(S(=O)(=O)O)cc2S(=O)(=O)O)c1)Nc1cc(C(=O)Nc2ccc(S(=O)(=O)O)cc2S(=O)(=O)O)cc(C(=O)Nc2ccc(S(=O)(=O)O)cc2S(=O)(=O)O)c1`: 2.24 µM (active) and 4.47 µM (active).
The same measure, in the same setting: the same measure for `O=C(Nc1ccccc1C(=O)OCc1cc(=O)n2c3c(sc2n1)CCCC3)c1cccc(Cl)c1`: “inactive”.
On to `COc1ccc(NS(=O)(=O)c2ccc3c(c2)[C@H]2C=CC[C@H]2[C@@H](c2ccc(C(=O)O)cc2)N3)cc1`, for which the Potency is 20 µM (active).
`COc1ccc(OC)c(Nc2sc(C(=O)c3ccccc3)c(N)c2S(=O)(=O)c2ccccc2)c1`: the Potency entry is “inactive”.
As to `Cc1ccc(NC(=O)c2ccc3c(O)c(S(=O)(=O)c4ccccc4)c(=O)[nH]c3c2)cc1Cl`, the Potency was 8.91 µM (active).
With `COc1ccc(S(=O)(=O)c2c(Nc3ccc(C)cc3)sc(C(=O)c3ccc4c(c3)OCO4)c2N)cc1`, the Potency entry is “inactive”.
In the case of `CCOC(=O)c1ccc(NC(=O)c2nc(SCc3ccc(F)cc3)ncc2Cl)cc1`, the Potency entry was “inactive”.
On to `O=C(Nc1ccc(C(=O)OCc2cc(=O)n3nc(C4CC4)sc3n2)cc1)c1ccccc1`, for which the Potency entry is “inactive”.
Regarding `O=C(Nc1ccccc1C(=O)OCc1cc(=O)n2c3c(sc2n1)CCCC3)c1ccc(Cl)cc1`, the Potency result is “inactive”.
Still for that read-out and setting: the same measure for `O=C(Nc1ccccc1C(=O)OCc1cc(=O)n2nc(C3CC3)sc2n1)c1cccc(Cl)c1`: “inactive”.
Same read-out and setting: next, `O=c1c(O)cc(C2Oc3cc(O)cc(O)c3CC2O)cc2c(C3Oc4cc(O)cc(O)c4CC3O)cc(O)c(O)c12` (centres undefined): 12.6 µM (active).
Consider `CC(=O)Nc1ccc(S(=O)(=O)O)c2cc(S(=O)(=O)O)c(N=Nc3ccc(N=Nc4ccc(S(=O)(=O)O)cc4)c4ccc(S(=O)(=O)O)cc34)c(O)c12`, for which the Potency was 6.31 µM (active).
On to `CC(C)c1nn2c(=O)cc(COC(=O)c3ccccc3NC(=O)c3cccc(Cl)c3)nc2s1`, for which the Potency result was “inactive”.
In the case of `O=C(CNC(=O)c1ccccc1F)OCc1cc(=O)n2nc(C3CCCCC3)sc2n1`, the Potency entry is “inactive”.
For `COc1ccc2c(c1)Oc1nc(-c3ccc(C)s3)nc(SCC(=O)Nc3cccc(C(=O)O)c3)c1C2`, the Potency is 5.01 µM (active).
As for `CCOC(=O)c1ccc(N2C(=O)c3n[nH]c(-c4cccs4)c3C2c2ccc(C(C)(C)C)cc2)cc1` (centres undefined), the Potency is 20 µM (active).
As to `O=C(Nc1ccc(C(=O)OCc2cc(=O)n3nc(C4CC4)sc3n2)cc1)c1ccc(F)cc1`, the Potency entry is “inactive”.
In the case of `O=C(Nc1ccc(C(=O)OCc2cc(=O)n3nc(C4CC4)sc3n2)cc1)c1cccc(F)c1`, the Potency result is “inactive”.
`CC(Oc1ccccc1)C(=O)Nc1ccc(C(=O)OCc2cc(=O)n3nc(C(C)C)sc3n2)cc1` (centres undefined): the Potency entry was “inactive”.
As to `CCCCc1nn2c(=O)cc(COC(=O)c3ccc(NC(=O)c4cccs4)cc3)nc2s1`, the Potency result is “inactive”.
On to `O=C(COC(=O)c1cccc(NC(=O)c2ccc(Br)cc2)c1)c1ccc(Cl)cc1`, for which the Potency entry is “inactive”.
